Test results: PubChem BioAssay (NCATS)
Records with an inconclusive call do not appear. A number with no mark means an inactive call. Active and inactive are the calls of the source. Calls follow the shape of the dose curve; as a rule, active = well fitted inhibition curve with a large enough effect; inconclusive = small, poorly fitted or top-dose-only effect, or effect the other way; inactive = flat fitted curve, though single readings scatter.

What follows are molecules tested against ATPase family AAA domain-containing protein 5 (Homo sapiens) (UniProt Q96QE3) (assay: Validation screen for small molecules that inhibit ELG1-dependent DNA repair in human embryonic kidney (HEK293T) cells expressing luciferase-tagged ELG1 (AID 493107; also: nearly all actives have a fitted effect of over 70% in size;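 as to activity change, negative = decrease: inhibitors lower the ELG1-luciferase luminescence signal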)). Conditions: HEK293T ELG1-luciferase level, luminescence, 5-fluorouridine co-treatment, 16 h; series mostly up to 46.1 µM; activity change, negative = decrease: at the top concentration.
ATPase family AAA domain-containing protein 5 (Homo sapiens), sequence (Q96QE3 whole entry, looked up, the tested form may be a part): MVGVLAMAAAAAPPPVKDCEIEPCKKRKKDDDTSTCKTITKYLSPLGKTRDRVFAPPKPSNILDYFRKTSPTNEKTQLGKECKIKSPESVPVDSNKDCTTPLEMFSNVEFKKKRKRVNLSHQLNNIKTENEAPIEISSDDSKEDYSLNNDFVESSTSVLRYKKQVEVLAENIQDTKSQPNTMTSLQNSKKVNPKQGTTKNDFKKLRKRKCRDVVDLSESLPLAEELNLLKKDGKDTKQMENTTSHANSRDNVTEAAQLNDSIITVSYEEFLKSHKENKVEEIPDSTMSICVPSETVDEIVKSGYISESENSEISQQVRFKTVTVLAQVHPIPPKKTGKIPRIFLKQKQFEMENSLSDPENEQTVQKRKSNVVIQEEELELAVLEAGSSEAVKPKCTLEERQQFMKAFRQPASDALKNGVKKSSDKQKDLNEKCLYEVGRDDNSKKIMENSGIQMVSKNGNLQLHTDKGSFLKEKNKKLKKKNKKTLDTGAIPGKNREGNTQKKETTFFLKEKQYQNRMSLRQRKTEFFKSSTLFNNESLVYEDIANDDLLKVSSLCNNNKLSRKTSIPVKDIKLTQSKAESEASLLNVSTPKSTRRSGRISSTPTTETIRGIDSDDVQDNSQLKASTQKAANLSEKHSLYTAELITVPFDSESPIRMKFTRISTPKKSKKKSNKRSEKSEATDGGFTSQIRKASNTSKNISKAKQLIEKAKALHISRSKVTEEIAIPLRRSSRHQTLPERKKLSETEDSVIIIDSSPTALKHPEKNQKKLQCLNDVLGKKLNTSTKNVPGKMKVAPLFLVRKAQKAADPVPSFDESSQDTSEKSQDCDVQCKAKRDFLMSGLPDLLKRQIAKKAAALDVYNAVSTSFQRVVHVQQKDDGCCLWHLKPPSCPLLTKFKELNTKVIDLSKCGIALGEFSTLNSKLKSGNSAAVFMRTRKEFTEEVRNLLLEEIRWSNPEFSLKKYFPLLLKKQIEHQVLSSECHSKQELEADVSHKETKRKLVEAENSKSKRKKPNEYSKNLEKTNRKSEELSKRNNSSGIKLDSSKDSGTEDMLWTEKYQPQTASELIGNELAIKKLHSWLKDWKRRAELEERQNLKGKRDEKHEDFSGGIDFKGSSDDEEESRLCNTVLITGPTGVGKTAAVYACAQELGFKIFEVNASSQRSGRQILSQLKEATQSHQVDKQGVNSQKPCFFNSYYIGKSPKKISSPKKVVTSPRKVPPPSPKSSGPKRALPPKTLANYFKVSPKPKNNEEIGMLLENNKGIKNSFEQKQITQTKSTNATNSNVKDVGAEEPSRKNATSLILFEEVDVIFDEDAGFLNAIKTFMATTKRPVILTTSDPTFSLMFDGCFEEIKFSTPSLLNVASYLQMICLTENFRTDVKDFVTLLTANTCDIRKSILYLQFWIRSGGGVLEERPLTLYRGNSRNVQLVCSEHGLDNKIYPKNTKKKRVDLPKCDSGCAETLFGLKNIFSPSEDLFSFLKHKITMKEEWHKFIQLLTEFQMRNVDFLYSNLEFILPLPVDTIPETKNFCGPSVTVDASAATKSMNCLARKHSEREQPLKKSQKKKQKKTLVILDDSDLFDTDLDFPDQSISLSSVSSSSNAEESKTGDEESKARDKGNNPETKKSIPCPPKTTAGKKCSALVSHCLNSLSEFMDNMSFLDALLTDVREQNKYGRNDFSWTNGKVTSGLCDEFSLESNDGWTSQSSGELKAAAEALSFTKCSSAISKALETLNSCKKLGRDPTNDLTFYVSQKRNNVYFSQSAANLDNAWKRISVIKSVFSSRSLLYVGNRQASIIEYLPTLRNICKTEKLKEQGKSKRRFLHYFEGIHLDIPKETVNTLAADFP
Source text: NIH Molecular Libraries Probe Production Network [MLPCN]
NIH Chemical Genomics Center [NCGC]
Assay Provider: Kyungjae Myung, NHGRI, NIH
Keywords: MLPCN, qHTS, NCGC, genotoxicity, cancer
Cancer cells divide rapidly compared to normal cells in the body. During cell division, cancer cells need to duplicate their genome by DNA replication. The failure of genome duplication leads to cancer cells' death. Therefore, inhibitors of DNA replication could specifically kill cancer cells. Based on this concept, many chemotherapeutic agents were developed and have been used to treat cancer patients. However, there are a limited number of agents available in the clinical setting, and some of those that do exist have low efficacy and severe side effects. Therefore, if we can find the compounds that effectively block DNA replication either by directly damaging DNA or by inhibiting other cellular mechanisms, the options for cancer treatment will be broadened. With this in mind, we developed a quantitative high-throughput ELG1-luciferase reporter gene assay. Small molecules that specifically block ELG1 function in response to DNA damage can be identified by monitoring the suppression of luciferase activity. Since ELG1 defines a pathway for repairing DNA damage, agents blocking ELG1 function can be used to sensitize cancer cells to chemotherapeutic agents whose mechanism of action involves the induction of DNA damage.
For genotoxicity screening, 2,000 cells in 4 uL/well were dispensed into white, solid-bottom 1536-well plates using a solenoid-based dispenser. Following transfer of 1 uL 5-Fluorouridine and 23 nL compound or DMSO vehicle by a pin tool, the plates were incubated 16 hr at 37 °C and 5% CO2. 5 ul ONE-Glo (Promega) was then added to each plate and following a 30 min incubation at room temperature, luciferase activity was quantified on a ViewLux CCD-based plate reader.
% is scaled to controls: 0 for no effect and ±100 for the full control effect; potency is read from the fitted curve at half-maximal effect.

Structure (SMILES) | activity change, negative = decrease [%] | Potency
C=CCN1CCC23c4c5ccc(O)c4O[C@H]2C(=O)CC[C@@]3(O)C1C5 (stereo not given in full) | -11.4 | 
O=[N+]([O-])c1ccc2nc(N3CCNCC3)ccc2c1 | 7.78 | 
C[C@H](Cc1ccc2c(c1)OC(C(=O)O)(C(=O)O)O2)NC[C@H](O)c1cccc(Cl)c1 | 1.71 | 
CCOC(=O)c1ncn2c1[C@@H]1CCCN1C(=O)c1cc(OC)ccc1-2 | 9.51 | 
N#C/C(=C/c1ccc(O)c(O)c1)C(N)=S | -0.588 | 
Nc1ccc(CCN2CCN(c3cccc(C(F)(F)F)c3)CC2)cc1 | 0.176 | 
NC(=O)c1ccc(OCC(O)CN2CC=C(c3ccc(F)cc3)CC2)cc1 (stereo not given) | 3.58 | 
N[C@@H](Cn1oc(=O)[nH]c1=O)C(=O)O | 15.4 | 
NC(=O)c1cc(N2CC2)c([N+](=O)[O-])cc1[N+](=O)[O-] | -6.93 | 
C[N+]1(C)CCc2cc3c(cc2[C@H]1[C@@H]1OC(=O)c2c1ccc1c2OCO1)OCO3 | -1.37 | 
CCS(=O)(=O)Nc1cccc(C(=C2CCCCC2)c2cnc[nH]2)c1 | -11 | 
CO[C@H]1CC=C2CCN3CCC4=C(CC(=O)OC4)[C@]23C1 | 13.6 | 
CC(C)(O)[C@@H]1C2OC(=O)[C@@H]1[C@]1(O)C[C@H]3O[C@]34C(=O)O[C@H]2[C@]14C (tested in a mixture with another compound) | 4.42 | 
N[C@@H](CCl)C(=O)O | -12.2 | 
NC(N)=NOCC[C@H](N)C(=O)O | 18.5 | 
C#CCN[C@H](C)Cc1ccccc1 | 27.4 | 
C[N+](C)(C)CCOC(=O)CBr | -7.83 | 
C[C@H](N)CN1CCc2ccc(Br)cc21 | -14.3 | 
C[N+](C)(C)CC#CCOC(=O)Nc1cccc(Cl)c1 | -1.97 | 
O=C1C=CC(=O)C=C1 | 2.45 | 

Structure (SMILES) | activity change, negative = decrease [%] | Potency
CNc1ccc2oc(C[C@H]3O[C@@]4(CC[C@H]3C)O[C@H]([C@H](C)C(=O)c3ccc[nH]3)[C@H](C)C[C@H]4C)nc2c1C(=O)O |  | 13 µM (active)
C=CCN1CC[C@]23c4c5ccc(O)c4O[C@H]2/C(=N/NC(=O)c2ccccc2)CC[C@@]3(O)[C@H]1C5 | -2.35 | 
CCn1cnc2c(Nc3cccc(Cl)c3)nc(N[C@@H]3CCCC[C@@H]3N)nc21 |  | 4.61 µM (active)
CCCN1CCC[C@@H](c2cccc(O)c2)C1 | -1.56 | 
Oc1ccc2c3c1O[C@H]1c4[nH]c5ccccc5c4C[C@@]4(O)C(C2)N(CC2CC2)CCC314 (stereo not given in full) | -1.33 | 
CN1CCC(c2c[nH]c3ccc(O)cc23)CC1 | -19.7 | 
CCCN(CCC)CCc1ccc(O)c(O)c1 | 10.8 | 
N[C@@]1(C(=O)O)CC[C@@H](C(=O)O)C1 | -9.07 | 
NC(C(=O)O)c1cc(=O)[nH]o1 (stereo not given) | 3.89 | 
Oc1ccc2c3c1O[C@H]1c4oc5ccccc5c4C[C@@]4(O)C(C2)N(CC2CC2)CCC314 (stereo not given in full) | 19.2 | 
N[C@@H](Cn1ccc(=O)[nH]c1=O)C(=O)O | -11.5 | 
Cc1[nH]c2ccc(O)cc2c1CCN | -0.814 | 
CC(C)NP(=O)(NC(C)C)OP(=O)(NC(C)C)NC(C)C | 24.6 | 
c1ccc2c(c1)[I+]c1ccccc1-2 |  | 10.3 µM (active)
CCCn1c(=O)c2[nH]c(C3CCCC3)nc2n(CCCOC(=O)c2ccc(S(=O)(=O)F)cc2)c1=O | -18.1 | 
CCCCCCC(C)(C)c1ccc([C@@H]2C[C@H](O)CC[C@H]2CCCO)c(O)c1 |  | 16.4 µM (active)
C[N+](C)(C)CC#CCN1CCCC1=O | 6.25 | 
CCCN1CCc2cccc3c2[C@H]1Cc1ccc(O)c(O)c1-3 | -17.9 | 
C[C@@H]1O[C@@H](O[C@H]2C[C@@H](O)[C@]3(CO)[C@@H]4C(CC[C@]3(O)C2)[C@@]2(O)CC[C@H]([C@@H]3COC(=O)C3)[C@@]2(C)C[C@H]4O)[C@H](O)[C@H](O)[C@H]1O (stereo not given in full) |  | 2.06 µM (active)
N=C(N)c1ccc(CS(=O)(=O)F)cc1 | -6.01 | 
